Compounds with a hit are over-represented: about 3.5% of the library has one in this group of screens.
FBW7 act: human FBW7 E3 ligase activation, primary screen; normalized activity (activation), % at 26.1 µM; AlphaScreen FBW7–phospho-cyclin E peptide binding, activator screen; hit rate 0.13% among 650,000; AID 1259310; Q969H0; in the data active = normalized activity above about 1.9%;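 also: purified mutant Fbw7 with reduced substrate affinity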
MITF inh: inhibitors of human MITF | AlphaScreen MITF homodimerization, bead proximity signal | inhibition, % at 2.6 µM | hit rate 0.91% among 650,000; in the data active = inhibition above about 50%;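 also: 0% = vehicle wells with protein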
Target sequence (O75030 whole entry, looked up): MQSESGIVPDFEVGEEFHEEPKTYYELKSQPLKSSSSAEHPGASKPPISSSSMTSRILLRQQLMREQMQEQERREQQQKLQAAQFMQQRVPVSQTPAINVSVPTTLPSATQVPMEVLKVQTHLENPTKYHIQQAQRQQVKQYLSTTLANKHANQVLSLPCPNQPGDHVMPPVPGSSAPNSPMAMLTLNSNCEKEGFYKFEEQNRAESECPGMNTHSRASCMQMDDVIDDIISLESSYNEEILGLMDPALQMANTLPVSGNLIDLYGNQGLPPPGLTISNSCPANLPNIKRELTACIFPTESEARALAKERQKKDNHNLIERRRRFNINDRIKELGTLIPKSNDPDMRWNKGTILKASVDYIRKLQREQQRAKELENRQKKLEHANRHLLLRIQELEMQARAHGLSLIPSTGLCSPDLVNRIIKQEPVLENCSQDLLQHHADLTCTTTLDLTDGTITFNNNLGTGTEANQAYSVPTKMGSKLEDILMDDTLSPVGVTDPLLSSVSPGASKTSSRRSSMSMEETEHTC
GPR151 activ: activators of human GPR151; activation, % at 11.2 µM; hit rate 1% among 650,000; Q8TDV0; AID 1508602; PathHunter beta-arrestin GPR151 cells, luminescence; in the data active = activation above about 4.9%;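 also: 0% = median of compound wells and 100% = cells with positive control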
TEAD-YAP block: TEAD-YAP interaction inhibition; HEK-TIYL cells, TEAD-Gal4/YAP UAS-luciferase luminescence; hit rate 1.4% among 640,000; inhibition, % at 9.12 µM; AID 1259422; in the data active = inhibition above about 32%;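 also: 0% = median of test compound wells and 100% = reference inhibitor wells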
* = called active by the depositor; ! = not confirmed by another sample.

SMILES	FBW7 act	MITF inh	GPR151 activ	TEAD-YAP block
Cc1nc(NC(=O)CSc2ncccc2-c2nc3ccccc3[nH]2)sc1C	0.2	-13.3	1.1	73.0*
COc1ccc(S(=O)(=O)Nc2ccccc2C(C)C)cc1C	0.1	-16.9	-0.1	-2.5
Cc1ccc2nc(-c3cccc(N)c3)oc2c1	0.7	19.8	-10.4	46.5*
CCCCN1CCC(Nc2ccccc2)(C(N)=O)CC1	0.2	8.0	0.6	11.3
O=C(N/N=C/c1ccc(I)cc1)C(=O)NC1CCCCC1	0.0	6.3	-0.5	-4.0
CC1CCCCN1C(=O)c1ccc(S(=O)(=O)c2cccc(Cl)c2)c([N+](=O)[O-])c1 (stereo unspecified)	0.1	2.8	-0.4	37.7*
CCOC(=O)C1C(=O)NC(SCc2ccccc2)=C(C#N)C1c1ccccc1[N+](=O)[O-] (stereo unspecified)	-0.1	-7.6	-0.5	11.2
CC1CN(CC(=O)NCc2nc(-c3ccccc3)n[nH]2)Cc2ccccc2O1 (stereo unspecified)	-0.2	1.4	-0.1	6.0
CCC(Cc1ccccc1)NC(=O)c1c[nH]c2ccc(S(=O)(=O)N3CCOCC3)cc2c1=O (stereo unspecified)	-0.1	-1.1	0.6	-0.8
CC1=CC(C)(C)N2C(=O)C(=O)c3cc(OC(=O)c4ccccc4F)cc1c32	-0.3	5.1	-0.4	45.0*
CCOC(=O)Cn1c(=O)n(-c2ccc(F)cc2)c(=O)c2oc3ccccc3c21	0.0	1.9	0.4	-9.3
O=C1c2ccccc2-c2onc3c(N4CCCCCC4)cc(NCCO)c1c23	-0.5	29.6	0.7	36.8*
CC1CCN(Cc2cc(Cn3ccnc3)c3cccnc3c2O)CC1	-1.0	109.9*	-0.3	39.4*
Cc1nc(-n2ncc(C#N)c2/N=C/N(C)C)c2c3c(sc2n1)CCC3	0.1	3.8	-0.4	-13.8
NC(=O)c1ccc(-c2nc(NCCO)c3ncn(-c4ccccc4)c3n2)cc1	0.0	-2.2	0.1	64.2*
COCCn1c(Cc2cccn2C)nnc1SCC(=O)Nc1ccc(C)cc1C	0.1	4.8	1.5	0.2
CC(C)CC(=O)Nc1nnc(C(C)C)s1	-0.5	-13.1	-1.1	-13.2
Cc1nc2c(-c3ccccc3)c(C)nn2c(C)c1CCC(=O)NCCCN1CCCC1=O	0.6	0.9	-0.7	4.0
Oc1c(CN2CCCCC2)cc(Br)c2cccnc12	-1.3	98.4*	0.3	58.4*
NC1=NC(=O)/C(=C\c2ccc(-c3cccc(C(=O)O)c3)o2)S1	1.0	57.7*	-0.7	43.7*
Cn1c(-c2ccc(Br)cc2)cnc1NCc1cccnc1	0.6	25.9	-0.1	2.2
CCOC(=O)c1cn(CC(=O)Nc2ccc(F)cc2)nn1	0.3	6.0	-1.5	-1.9
COc1cc(OC)c(S(=O)(=O)Nc2ccc3c(c2)OCCO3)cc1NC(C)=O	-0.1	3.1	0.4	34.6*
COc1cccc(-n2c(C)cc(/C=C3/C(=N)N4OC(C)=CC4=NC3=O)c2C)c1	0.0	1.8	-1.0	56.8*
O=C(Cc1cccs1)N/N=C\C=C\c1ccccc1	0.1	8.8	0.3	-39.9
SMILES	FBW7 act	MITF inh	GPR151 activ	TEAD-YAP block
Cc1cnc(Nc2ccncc2)nc1Nc1ccccc1	0.1	5.8	1.1	49.0*
CCOC(=O)c1c(-c2ccccc2)csc1NC(=O)CC	0.0	-13.7	0.0	-1.6
COc1cc(Nc2ncc(C)c(Nc3ccccc3)n2)cc(OC)c1OC	-0.1	-3.4	3.7	34.0*
COc1ccc(CNS(=O)(=O)c2ccc(OC)c3ccccc23)cc1	0.0	-5.4	3.5	34.3*
N#Cc1cccc(S(=O)(=O)Nc2ccccc2F)c1	-0.1	1.7	-1.4	-1.2
CCCn1cc(NC(=O)c2ccc(Br)o2)cn1	0.1	-0.5	-2.6	-50.8
CCCCN(C)c1nnc(NC(=O)Nc2ccccc2OC)s1	0.0	1.5	0.9	-13.8
c1cc2c(cc1Nc1nc(N3CCOCC3)nc(N3CCOCC3)n1)OCO2	0.2	3.3	-0.8	4.4
CC1(C)CC(=O)c2c(nn(CCO)c2N)C1	0.2	17.4	-0.6	-5.5
O=C(Nc1ccc2c(c1)OCO2)c1ccccn1	0.0	-3.2	-9.8	11.2
COc1cc(Nc2cc(Nc3nccc4ccccc34)nc(N)n2)cc(OC)c1OC	-0.1	-1.3	-0.8	77.1*
CCn1c(SCC(=O)Nc2cccc(C(=O)O)c2)nnc1-c1cccc(C)c1	1.1	6.6	-0.2	0.8
Cn1c(Nc2nc(NCCCN3CCCC3=O)c3ncn(-c4ccccc4)c3n2)nc2ccccc21	0.0	6.3	-0.4	39.4*
CCOC(=O)CSC1=C(C#N)[C@H](c2ccccc2OCC)[C@@H](C(=O)OCC)C(=O)N1	0.0	16.0	1.4	6.1
c1cn(-c2ccc(Nc3nc(Nc4ccc5c(c4)OCO5)c4ncn(-c5ccsc5)c4n3)cc2)cn1	0.3	12.9	-0.6	52.6*
Cc1nc(C)n(-c2ccc(Nc3nccc(-c4cccc(-n5cncn5)c4)n3)cc2)n1	0.0	9.2	-0.2	44.5*
COC(=O)c1c(NC(=O)/C=C/C(=O)O)sc(Cc2ccccc2)c1C	0.5	2.3	-0.9	36.1*
COc1ccc(S(=O)(=O)Nc2ccc(C)cn2)cc1	2.5*	10.8	-2.0	-9.0
CN1CCN(Cc2cn(-c3ccccc3)nc2-c2ccccc2)CC1CCO (stereo unspecified)	0.2	11.9	0.7	2.3
NC(=O)c1ccc(-c2nc(NC3CC3)c3ncn(-c4ccccc4)c3n2)cc1	0.3	22.8	-3.2	35.6*
Cc1nccn1CCNC(=O)c1cccn(C)c1=O	0.0	6.5	0.6	0.0
C=CSc1sc(Cl)c(N2CCCCC2)c1[N+](=O)[O-]	-0.1	-23.3	-0.1	0.9
COCCNCc1c(C(=O)O)n(Cc2ccccc2C)c2ccccc12	-0.2	-15.9	-0.3	-2.5
Nc1ccc2nc(-c3ccccc3)oc(=O)c2c1	0.1	42.5	0.4	-6.1
c1csc(CNc2ncnc3sccc23)c1	-0.1	4.4	1.5	32.4*
SMILES	FBW7 act	MITF inh	GPR151 activ	TEAD-YAP block
Cc1ccc(N2C(=O)CC(NC34CC5CC(CC(C5)C3)C4)C2=O)cc1 (stereo unspecified)	0.0	-0.5	-0.5	-6.2
Cc1cc(NC(=O)CC(C)C)n(-c2nc(-c3ccccc3)cs2)n1	0.4	13.1	-0.8	-0.3
Oc1ccc(CCNc2nc(Nc3cnccn3)nc3c2ncn3-c2ccsc2)cc1	0.0	2.2	-1.1	66.5*
CCCN1C(=O)C(O)(CC(=O)c2ccccc2O)c2cc(Br)ccc21 (stereo unspecified)	-0.1	-0.5	0.5	38.0*
O=C(Nc1ccc2c(c1)OCCO2)c1ccc(F)cc1	0.2	-15.2	-6.3	43.4*
CC1=CC(C)(C)N(S(=O)(=O)c2ccc(Cl)cc2)c2ccccc21	-0.2	0.6	0.2	55.0*
Cc1ccc(N2C(=O)c3c(Cl)c(Cl)c(Cl)c(Cl)c3C2=O)cc1	0.0	14.6	1.5	5.8
